Results with a measured potency or affinity are listed apart.
Target: Caspase-3 (Homo sapiens) (UniProt P42574)
Assay: human caspase-3 protease activity blockade – biochemical, fluorescence, cherry-picked samples, selectivity assay for caspase-6 allosteric inhibitor project, dose response (AID 743291)
Details: Recombinant caspase-3, Z-DEVD-R110 cleavage fluorescence; series mostly up to 35 µM; activity change, negative = inhibition: at the top concentration;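 active means signal drop with fitted half-maximal dose at most twice the top valid dose, active in every repeat; inconclusive means repeats disagree, or flat partial inhibition, or poor fit; inactive means inactive in every repeat, including opposite effects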

Chain of Caspase-3 (Homo sapiens) (P42574 whole entry, looked up): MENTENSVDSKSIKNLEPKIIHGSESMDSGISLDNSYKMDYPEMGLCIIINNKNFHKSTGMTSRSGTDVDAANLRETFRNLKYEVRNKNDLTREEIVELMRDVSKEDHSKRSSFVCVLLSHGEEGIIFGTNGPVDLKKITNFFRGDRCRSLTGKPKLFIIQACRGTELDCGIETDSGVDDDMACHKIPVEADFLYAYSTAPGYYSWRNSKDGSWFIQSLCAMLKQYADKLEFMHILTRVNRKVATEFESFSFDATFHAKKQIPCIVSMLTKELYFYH

Activity change, negative = inhibition, inactive:
O=C(Nc1ccc2nc3n(c(=O)c2c1)CCCCC3)c1c(F)ccc([N+](=O)[O-])c1F 3.48%, O=C(O)C1Nc2c(Cl)cc(Cl)c(Cl)c2C2C=CCC12 (stereo not drawn) 6.61%, Cc1cc(C=O)c(C)n1-c1cc(C(=O)O)cc(C(=O)O)c1 -0.391%, O=C(COC(=O)c1ccccc1)Nc1ncc([N+](=O)[O-])s1 2.71%, O=C(C[C@@H]1C[C@H]2c3cc(NC(=O)NC4CCCCC4)ccc3O[C@H]2[C@H](CO)O1)NCc1ccccn1 7.7%, Cc1ccc(NC(=O)CN(C)C(=O)c2cccc(-n3cccc3)c2)cc1 2.64%, COc1cc(NCCCCC(C)N)c2nccc(C)c2c1 (stereo not drawn) 3.62%, COc1ccc(NC(=O)CN(C)C(=O)c2cccc(-n3cccc3)c2)cc1 0.781%, O=S(=O)(O)c1cc(O)c2cc(Nc3ccccc3)ccc2c1 1.26%, Oc1cc2c(cc1O)[C@H]1c3ccc(O)c(O)c3OC[C@@]1(O)C2 -5.9%, O=C(COC(=O)c1ccc([N+](=O)[O-])s1)Nc1cccc(S(=O)(=O)NC2=NCCCCC2)c1 3.37%, COCCN(C(=O)COC(=O)c1cc2c(s1)CCC2)c1c(N)n(Cc2ccccc2)c(=O)[nH]c1=O -1.05%, COc1ccc(S(=O)(=O)Nc2cc(Sc3ncn[nH]3)c(O)c3ccccc23)cc1 0.674%, Nc1cc(S(=O)(=O)O)cc([N+](=O)[O-])c1O 8.37%, COCCn1c2nc(=O)n(-c3ccccc3)c(=O)c-2nc2ccccc21 0.556%, COc1cc(-c2ccc(Nc3ccccc3C(=O)O)c(OC)c2)ccc1Nc1ccccc1C(=O)O -0.885%, COc1ccc([N+](=O)[O-])cc1NC(=O)CCS(=O)(=O)c1ccc(Br)cc1 5.2%, Cc1c(NC(=O)C(C)OC(=O)c2ccc([N+](=O)[O-])s2)c(=O)n(-c2ccccc2)n1C (stereo not drawn) -0.097%, O=C(O)/C(=C\c1ccc(Cl)c([N+](=O)[O-])c1)c1ccc(S(=O)(=O)N2CCCC2)s1 2.29%, Oc1cc(NCCN2CCOCC2)cc2cccnc12 7%, O=C1CN(C(=O)COC(=O)c2ccc([N+](=O)[O-])s2)c2ccccc2N1 3.76%, O=c1[nH]c(Nc2ccccc2Cl)cc2ccccc12 -3.15%, CO[C@H]1CN(C)C(=O)c2cc(NC(C)=O)ccc2OC[C@@H](C)N(C(=O)CC2CC2)C[C@H]1C 5.39%, CCCSC1=N/C(=C\c2ccc([N+](=O)[O-])o2)C(=O)S1 -7.75%, O=P(c1ccccc1)(c1ccccc1)c1cc(S(=O)(=O)O)ccc1O 0.416%, Oc1cc(O)cc(C=Cc2ccc(O)c(O)c2)c1 0.444%, CC(CNc1ccccc1O)C(=O)O (stereo not drawn) -2.67%, Nc1ccc(Nc2ccccc2)c(S(=O)(=O)O)c1 1.55%, O=C1NC(=O)C(=Cc2ccccc2[N+](=O)[O-])S1 1.62%, CN(CC(=O)Nc1ccccc1Cl)C(=O)COC(=O)c1ccc([N+](=O)[O-])s1 2.73%, CC(C)(C)c1ccc(NC(=O)COC(=O)c2ccc([N+](=O)[O-])s2)cc1 -9.48%, CN(C)CCCNc1cc(O)c2ncccc2c1 4.7%, CCOC(=O)[C@H](Cc1c[nH]c2ccccc12)NC(=O)CN=[N+]=[N-] 1.19%, CCCc1nc2c(=O)n(C)c(=O)nc-2n(C)n1 0.922%, CCCN(C(=O)c1cccc(-n2cccc2)c1)c1c(N)n(Cc2ccccc2)c(=O)[nH]c1=O -0.571%, CCCCNC(=O)c1nc(C2CCNCC2)oc1-c1cccc(C(F)(F)F)c1 6.13%, COc1ccccc1NC(=O)COC(=O)c1ccc([N+](=O)[O-])s1 -44.9%, Nc1c(O)cccc1C(=O)O 9.43%

From PubChem BioAssay AID743291 (Broad Institute, 2014)
